A short description of experiment [1]: compounds binding Alexa647 anti-His antibody – biochemical, small-molecule microarray, 635 nm fluorescence, artefact control for SMM control protein annotation, primary screen (AID 1128).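 Also: score merges feature fluorescence with signal-to-noise for each printed compound spot.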 The note with it: higher = more signal.
Experiment [2] has as its system Human papillomavirus type 1a E7 protein (residues 1-88). Nature of the experiment: HPV1a E7 small-molecule binders, primary screen, biochemical, small-molecule microarray, residues 1-88, 635 nm (AID 1129). The following applies: small-molecule microarray binding, fluorescence 635 nm; higher = more signal.
Experiment [3] concerns the target Focal adhesion kinase 1 (Homo sapiens) (UniProt Q05397). The experiment is described as follows: PTK2 protein binding on printed compound slides – biochemical, small-molecule microarray, 635/667 nm fluorescence, BSA, DTT, primary screen (AID 1130).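 Also: composite of spot emission at 667 nm and signal to noise over triplicate slides.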 The following applies: 635 nm fluorescence, higher = more signal.
The test system of experiment [4] is Fibrinogen (Alexa647-labelled). Nature of the experiment: Alexa647-fibrinogen binding to printed small molecules – biochemical, small-molecule microarray, 635/667 nm fluorescence, artefact control for SMM control-protein annotation, profiling panel (AID 1131).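 Also: z-score merges 667 nm fluorescence with per-spot signal-to-noise over triplicate slides.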 The note with it: fibrinogen-A647 binding fluorescence, higher = more signal.
Experiment [5] has as its target Follistatin (Homo sapiens) (UniProt P19883). Nature of the experiment: FST protein binding to printed compounds – biochemical, small-molecule microarray, 635/667 nm fluorescence, primary screen (AID 1132). The following applies: 635 nm fluorescence, higher = more signal.
For experiment [6], the target named is Fibroblast growth factor 2 (Homo sapiens) (UniProt P09038). The experiment is described as follows: basic fibroblast growth factor binding to printed compounds – biochemical, small-molecule microarray, 635/667 nm fluorescence, primary screen (AID 1133). The note with it: FGF2, fluorescence 635/667, higher = more signal.
Chain of Fibroblast growth factor 2 (Homo sapiens) (P09038 whole entry, looked up): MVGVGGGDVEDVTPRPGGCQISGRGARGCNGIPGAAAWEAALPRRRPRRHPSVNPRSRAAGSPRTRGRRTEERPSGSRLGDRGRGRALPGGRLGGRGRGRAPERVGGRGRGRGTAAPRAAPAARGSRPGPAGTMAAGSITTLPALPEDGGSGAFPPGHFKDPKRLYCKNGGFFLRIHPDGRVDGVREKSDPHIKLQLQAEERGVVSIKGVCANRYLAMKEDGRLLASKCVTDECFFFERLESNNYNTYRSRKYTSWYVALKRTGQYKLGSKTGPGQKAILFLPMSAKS
Experiment [7] in a line: JC-1 mitochondrial potential readout, lung cancer cells – cell-based, A549, JC-1 fluorescence, basal, 24 h, 100 nL, profiling panel (AID 1138).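 Also: A549 lung adenocarcinoma cells under basal conditions with no added stimulus; test concentration not given here.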 The following applies: higher = more signal.
In another experiment the test system is Lefty1. Nature of the experiment: Lefty1 protein binding to printed compounds – biochemical, small-molecule microarray, 635/667 nm fluorescence, primary screen (AID 1139). The following applies: fluorescence 635/667, higher = more signal.
For experiment [8], the system named is wheat germ agglutinin (Triticum aestivum), Alexa647-labelled. The experiment is described as follows: Alexa647-WGA lectin binding to printed small molecules – biochemical, small-molecule microarray, 635/667 nm fluorescence, artefact control for SMM control-protein annotation, profiling panel (AID 1140).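 Also: score merges 667 nm feature emission with signal to noise over triplicate slides.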 The following applies: WGA-A647 binding, 635 nm fluorescence, higher = more signal.

Experiment [9] concerns the target Luciferin 4-monooxygenase (Photinus pyralis) (UniProt P08659). The experiment is described as follows: inhibition of purified Photinus pyralis luciferase – biochemical, luminescence, purified enzyme, 2006 set, primary screen (AID 1141).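 Also: cell-free assay with purified firefly luciferase at 100 ng per well in PBS; test concentration not given here.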 The note with it: purified firefly luciferase, SteadyGlo luminescence, 30 min; higher = more signal, called active from +8 up or from −8 down.

The source made the active and inactive calls.

For 16 compounds, composite z-score and z-score results are on record in PubChem BioAssay.

Chain of Follistatin (Homo sapiens) (P19883 whole entry, looked up): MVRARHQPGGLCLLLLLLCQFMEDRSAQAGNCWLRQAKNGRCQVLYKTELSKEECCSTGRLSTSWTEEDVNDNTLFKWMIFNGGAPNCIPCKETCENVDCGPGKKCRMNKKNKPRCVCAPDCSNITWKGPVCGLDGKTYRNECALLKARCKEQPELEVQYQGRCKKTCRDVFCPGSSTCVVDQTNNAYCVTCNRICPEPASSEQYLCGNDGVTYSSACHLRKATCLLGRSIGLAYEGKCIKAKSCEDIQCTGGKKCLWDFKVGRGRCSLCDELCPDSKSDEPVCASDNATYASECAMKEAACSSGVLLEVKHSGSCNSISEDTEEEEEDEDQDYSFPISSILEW
Chain of Luciferin 4-monooxygenase (Photinus pyralis) (P08659 whole entry, looked up): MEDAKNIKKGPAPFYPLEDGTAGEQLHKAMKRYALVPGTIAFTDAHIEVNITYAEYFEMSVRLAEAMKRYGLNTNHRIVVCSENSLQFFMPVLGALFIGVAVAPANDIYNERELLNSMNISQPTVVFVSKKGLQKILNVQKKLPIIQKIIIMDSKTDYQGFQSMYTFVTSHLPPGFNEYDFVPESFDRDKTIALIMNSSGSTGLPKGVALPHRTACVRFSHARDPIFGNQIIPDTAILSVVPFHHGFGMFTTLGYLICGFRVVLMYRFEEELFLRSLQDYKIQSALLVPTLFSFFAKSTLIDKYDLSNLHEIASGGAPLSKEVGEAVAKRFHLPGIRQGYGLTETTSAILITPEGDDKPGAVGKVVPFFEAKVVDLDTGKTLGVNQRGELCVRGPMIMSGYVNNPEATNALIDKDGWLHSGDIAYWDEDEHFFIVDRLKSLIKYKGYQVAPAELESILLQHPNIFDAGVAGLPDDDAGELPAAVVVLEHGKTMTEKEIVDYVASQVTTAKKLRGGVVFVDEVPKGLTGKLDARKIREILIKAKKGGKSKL
Chain of Focal adhesion kinase 1 (Homo sapiens) (Q05397 whole entry, looked up): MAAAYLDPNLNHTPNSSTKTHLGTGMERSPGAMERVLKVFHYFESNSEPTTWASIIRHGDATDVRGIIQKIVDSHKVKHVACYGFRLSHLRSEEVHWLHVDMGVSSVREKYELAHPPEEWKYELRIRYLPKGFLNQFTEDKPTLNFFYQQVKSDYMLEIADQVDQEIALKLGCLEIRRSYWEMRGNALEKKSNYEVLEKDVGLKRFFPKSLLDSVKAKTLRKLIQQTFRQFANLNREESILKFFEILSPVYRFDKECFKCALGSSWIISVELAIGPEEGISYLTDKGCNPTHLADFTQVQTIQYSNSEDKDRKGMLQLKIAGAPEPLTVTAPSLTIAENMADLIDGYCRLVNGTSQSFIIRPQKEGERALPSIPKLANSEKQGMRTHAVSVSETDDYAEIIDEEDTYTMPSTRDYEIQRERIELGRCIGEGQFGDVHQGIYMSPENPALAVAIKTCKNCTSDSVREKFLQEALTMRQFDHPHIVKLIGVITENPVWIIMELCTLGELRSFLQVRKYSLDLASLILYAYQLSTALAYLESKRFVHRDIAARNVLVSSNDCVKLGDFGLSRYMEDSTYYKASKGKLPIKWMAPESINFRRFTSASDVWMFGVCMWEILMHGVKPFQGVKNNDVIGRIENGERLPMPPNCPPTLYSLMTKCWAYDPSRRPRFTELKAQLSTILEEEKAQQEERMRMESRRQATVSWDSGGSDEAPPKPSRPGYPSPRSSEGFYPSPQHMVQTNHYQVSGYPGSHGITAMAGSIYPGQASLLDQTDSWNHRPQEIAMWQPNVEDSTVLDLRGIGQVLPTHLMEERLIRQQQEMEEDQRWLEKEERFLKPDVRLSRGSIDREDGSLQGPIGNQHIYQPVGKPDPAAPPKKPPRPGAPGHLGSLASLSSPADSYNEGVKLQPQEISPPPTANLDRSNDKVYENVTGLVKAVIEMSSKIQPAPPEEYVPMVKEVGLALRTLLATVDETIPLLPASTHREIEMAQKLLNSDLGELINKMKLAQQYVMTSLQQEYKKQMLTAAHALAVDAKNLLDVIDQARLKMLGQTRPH

On to `COc1ccc([Si](C)(C)[C@H]2[C@H](CCn3cc(CCO)nn3)O[C@@]3(C(=O)N(Cc4ccc(N5CCOC5=O)cc4)c4ccccc43)[C@@H]2C)cc1`, for which the composite z-score in experiment [1] was determined as 1.88; in experiment [2], 1.16; in [3] it was 0.105; in experiment [4], 0.505; in experiment [5], 0.308; in experiment [6] it was 0.308. Further, the composite z-score in the experiment with Lefty1 amounted to 0.419; in experiment [8] it was 0.829. Moreover, the values for the z-score in [7] and in experiment [9] were 1.26 and -0.648 (inactive), respectively.

For `COc1ccc(CCNC(=O)[C@@H]2c3ccccc3C(=O)N(Cc3ccc(OC(F)(F)F)cc3)[C@H]2c2ccc(CO)cc2)cc1`, the composite z-score in [1] was found to be 1.66; in [2] it was 0.901; in experiment [3], 0.658; in experiment [4], 0.0913; in experiment [5] it was 1.18; in experiment [6], 0.494. For the same compound, the composite z-score stood at 0.147 in the experiment on Lefty1 and 0.213 in experiment [8]. The z-score was 1.48 in experiment [7] and -0.243 (inactive) in experiment [9].

As for `COC(=O)c1ccc(C(O)C2C=CC3C(=O)N(c4ccccc4)C(=O)C3N2Nc2ccc(C#N)cc2)o1` (stereo not given), the composite z-score was determined as 0.355 in experiment [1]; 0.889 in [2]; 0.303 in experiment [3]; 1 in [4]; 0.62 in experiment [5]; 0.275 in [6]. Also, the composite z-score was -0.0841 in the experiment on Lefty1 and 0.475 in experiment [8]. Besides, the z-score was 0.385 in [7] and -1.32 (inactive) in [9].

For `COC(=O)C[C@@H]1C[C@H](C)[C@]2(O1)C(=O)N(Cc1ccccc1)c1ccc(NC(C)=O)cc12`, the composite z-score in experiment [1] is 0.716; in experiment [2] it was 0.453; in experiment [3], -0.183; in [4] it was 0.458; in experiment [5], 0.431; in [6] it was 0.471. For the same compound, the values for the composite z-score (with Lefty1; in experiment [8]) were 0.488 and -0.259, respectively. Moreover, the values for the z-score in experiment [7] and in [9] were -1.05 and 0.0257 (inactive), respectively.

Regarding `C#CCN(C(/C=C/c1ccccc1)CO)C(C(=O)O)c1ccccc1` (stereo not given), the composite z-score in experiment [1] is -0.375; in experiment [2] it was -1.19; in experiment [3], 0.492; in [4], 0.116; in experiment [5], -0.523; in experiment [6], -0.354. The figures for the composite z-score (with Lefty1; in [8]) were -0.346 and -0.0819, respectively. The figures for the z-score in [7] and in [9] were -1.04 and -0.104 (inactive), respectively.

Turning to `CC(C)c1ccc(NN2C(C(O)c3c(F)cccc3Cl)C=CC3C(=O)N(c4ccccc4)C(=O)C32)cc1` (stereo not given), the composite z-score was 0.825 in experiment [1]; 1.13 in [2]; 0.823 in [3]; 0.935 in experiment [4]; 1.02 in experiment [5]; -0.0904 in [6]. The composite z-score in the experiment with Lefty1 was -0.0553; in experiment [8] it was 0.959. In addition, the z-score in [7] was -1.27; in experiment [9], -1.12 (inactive).

For `O=C1OCC=C[C@H]2OC34C=CCN(c5ccc6ccccc6c5)C(=O)[C@H]3N(CCCO)C(=O)[C@@H]4[C@@H]12` (stereo not given in full), the composite z-score in experiment [1] was -0.349; in experiment [2], -0.92; in experiment [3], -0.409; in [4] it was -0.669; in experiment [5], 0.0786; in [6], -0.989. In addition, the composite z-score is -0.11 with Lefty1 and -0.645 in [8]. In addition, the z-score in experiment [7] is -0.506; in [9] it was -0.18 (inactive).

For the compound `[N-]=[N+]=Nc1ccccc1[C@@H]1OC(c2ccc(OCCCO)cc2)=N[C@]1(CCS(=O)(=O)c1ccccc1)C(=O)N1CCOCC1`, the composite z-score in experiment [1] came to 1.48; in experiment [2], 1.26; in experiment [3] it was 0.488; in experiment [4], 1.02; in experiment [5] it was 1.33; in [6], 0.544. Moreover, the composite z-score with Lefty1 amounted to 0.541; in [8], 1.3. Further, the values for the z-score in experiment [7] and in [9] were 1.13 and -12.9 (active), respectively.

For `CC(C)N1C(=O)C[C@@](C(=O)NCc2ccccc2)(c2ccc([N+](=O)[O-])cc2)[C@H]1c1ccc(CO)cc1`, the composite z-score in experiment [1] is 2.58; in experiment [2], 1; in experiment [3], 0.159; in experiment [4], -0.511; in experiment [5], 0.692; in experiment [6] it was 0.118. For the same compound, the composite z-score in the experiment with Lefty1 was determined as 0.119; in experiment [8] it was 0.549. For the same compound, the values for the z-score in experiment [7] and in experiment [9] were 0.316 and 0.982 (inactive), respectively.

In the case of `O=C1O[C@H](c2ccccc2)[C@H](c2ccccc2)N2[C@H]1[C@@H](C(=O)NC[C@H](O)c1ccccc1)[C@]1(C(=O)Nc3ccc(C#CCCO)cc31)[C@H]2c1ccc(O)cc1`, the composite z-score in experiment [1] was -1.3; in [2], -1.08; in experiment [3], -0.598; in [4] it was -1.07; in experiment [5], -1.26; in experiment [6], -0.702. Also, the composite z-score with Lefty1 was -0.929; in [8], -1.09. Also, the z-score in [7] is -1.17; in [9] it was 0.145 (inactive).

In the case of `O=C1O[C@H](c2ccccc2)[C@H](c2ccccc2)N2[C@H]1[C@@H](C(=O)O)[C@]1(C(=O)Nc3ccc(C#CC4=CCCCC4)cc31)[C@H]2c1ccc(OCCO)cc1`, the composite z-score in experiment [1] worked out at 0.463; in [2], 1.24; in [3], 0.638; in [4], 0.98; in experiment [5], 1.26; in experiment [6], 0.919. The composite z-score in the experiment on Lefty1 was found to be 1.28; in [8], 1.1. In addition, the z-score in experiment [7] is -2.57; in experiment [9] it was -9.5 (active).

In the case of `CC(C)OC(=O)CC(=O)CC(O)c1ccc(C#N)cc1` (stereo not given), the composite z-score in experiment [1] is 0.548; in experiment [2] it was 1.14; in experiment [3] it was 0.762; in experiment [4] it was 1.04; in experiment [5] it was -0.337; in [6] it was -0.581. Moreover, the composite z-score in the experiment on Lefty1 was -0.783; in experiment [8] it was 0.731. For the same compound, the values for the z-score in experiment [7] and in [9] were 0.409 and 0.902 (inactive), respectively.

Consider `O=C1O[C@@H](c2ccccc2)[C@@H](c2ccccc2)N2[C@@H](c3ccc(O)cc3)[C@]3(C(=O)Nc4ccc(C#CC5(O)CCCCCC5)cc43)[C@@H](C(=O)N3CCCCCCC3)[C@H]12`, for which the composite z-score in experiment [1] was 1.47; in [2], 1.26; in experiment [3], 2.74; in [4], 0.962; in experiment [5], 1.47; in experiment [6], 1.62. The composite z-score in the experiment on Lefty1 amounted to 1.68; in experiment [8], 1.4. The z-score in experiment [7] is -0.15; in experiment [9] it was -0.593 (inactive).

Consider `O=C1OCCC=C[C@H]2OC34C=CCN(c5ccc6ccccc6c5)C(=O)[C@H]3N(CCCCCO)C(=O)[C@@H]4C12` (stereo not given in full), for which the composite z-score in experiment [1] is 0.565; in experiment [2], 0.312; in [3], 0.602; in experiment [4], 0.737; in [5], -0.626; in [6], -0.329. Further, the composite z-score in the experiment with Lefty1 was -0.332; in experiment [8], 1.28. The z-score in experiment [7] is 2.3; in [9], -1.1 (inactive).

As to `COc1ccc(C(=O)Nc2cccc(CN3C(=O)[C@]4(O[C@H](CC(=O)N5CCC[C@H]5CO)[C@@H]([Si](C)(C)c5ccc(OC)cc5)[C@@H]4C)c4ccccc43)c2)cc1`, the composite z-score was determined as 1.22 in [1]; 1.15 in [2]; 0.407 in experiment [3]; 0.634 in [4]; 1.03 in experiment [5]; 1.33 in experiment [6]. Further, the composite z-score with Lefty1 came to 0.728; in experiment [8], 0.595. Besides, the z-score is -0.407 in experiment [7] and -0.895 (inactive) in experiment [9].

As to `COCCOC(=O)N1C(=O)[C@@]2(c3cc(C#CC4=CCCCC4)ccc31)[C@H](C(=O)N1CCc3cc(OC)c(OC)cc3C1)[C@H]1C(=O)O[C@H](c3ccccc3)[C@H](c3ccccc3)N1[C@@H]2c1ccccc1OCCO`, the composite z-score in experiment [1] is -0.13; in [2], 0.487; in experiment [3], -0.106; in experiment [4], 0.061; in experiment [5], 1.29; in [6], 1.66. Moreover, the composite z-score in the experiment on Lefty1 was 1; in experiment [8] it was 0.747. The z-score in [7] was -1.11; in [9], -1.62 (inactive).
